# The whole screen tested about 6,200 compounds, of which about 2,900 (47%) were called active. So high a share suggests a set chosen from earlier hits. The list shows a part of the results. A number with no mark means an inactive call. Rule as the data show it: active = inhibition above about 50%; inactive = the rest.
# Assay: Mycobacterium tuberculosis growth inhibition, primary screen (AID 1259343)
# Conditions: inhibition: at 10 µM, active compounds read high; outcome: 10 uM
row,SMILES,inhibition
1,CON(C)S(=O)(=O)c1cc(C(=O)Nc2cccc(Cl)c2Cl)ccc1Cl,22.1%
2,Cc1ccc(S(=O)(=O)CC(=O)Nc2sc3c(c2-c2nc4ccccc4s2)CCN(C)C3)cc1,-29.9%
3,CC(C)c1nc(CN(C)Cc2ccc3ccccc3n2)cs1,2.62%
4,O=C1NC(=NC2CCCC2)SC1=Cc1cc2c(cc1Br)OCO2,63.1% (active)
5,CCOc1ccc(N2C(=O)CSC2c2ccccc2N)cc1 (centres undefined),90.3% (active)
6,CC(=NN=c1sc2ccccc2n1C)c1ccccc1Br,11.9%
7,O=S(=O)(Nc1ccc(Br)c(C(F)(F)F)c1)c1ccc(F)cc1,81.1% (active)
8,CC1Cc2cc(-c3cc(C(=O)O)no3)ccc2O1 (centres undefined),27.8%
9,O=c1c(Cl)c(Cl)cnn1CCOc1ccc(Br)cc1,33.5%
10,O=S(=O)(Nc1ccc(Cl)cc1)c1ccc(F)c(F)c1F,95.7% (active)
11,OC(CN1CCc2ccccc2C1)Cn1c2c(c3ccccc31)CCCC2 (centres undefined),66.7% (active)
12,O=C(c1ccco1)N1CCCC2(CCCCC2)C1,-18%
13,N#CSc1ccc(N)c(Cl)c1,94.6% (active)
14,O=C(CCc1n[nH]c(=S)[nH]c1=O)NCc1cccc(C(F)(F)F)c1,-13.8%
15,Cc1ccc(C(=O)N2CCCC(CCc3ccc(F)c(F)c3)C2)cc1O (centres undefined),7.31%
16,O=C(NCc1ccc(Cl)cc1)c1c(O)nc2sccn2c1=O,81.1% (active)
17,Cc1c(C(=O)NCc2ccccc2C(F)(F)F)sc(=O)n1Cc1cccc(C(F)(F)F)c1,18.8%
18,CCCCc1ccc(Nc2nnc(SCC(=O)NC3CCCC3)s2)cc1,86% (active)
19,CCc1c(C)nc(-n2nc(C)cc2NC(=O)c2ccc(F)c(F)c2)[nH]c1=O,99.7% (active)
20,N#CC(C#N)=Cc1ccc(-c2ccc(F)cc2)o1,-20.9%
21,Cc1cc(NC(=O)c2cccc(F)c2)n(-c2nc3c(c(=O)[nH]2)CCC3)n1,101% (active)
22,Clc1cncc(Oc2ccc3c(C4CC4)noc3n2)c1,78.7% (active)
23,CC(C)NS(=O)(=O)Cc1ccc(CNC(=O)Nc2ccc(-c3ccccc3)cc2)cc1,-37.3%
24,COc1ccc(-c2coc3c(O)c(OC)ccc3c2=O)cc1,67% (active)
25,O=C(CCl)Nc1nc(-c2ccccc2Cl)cs1,97.7% (active)

row,SMILES,inhibition
1,O=S(=O)(Nc1c(F)cccc1F)c1cccc(Br)c1,4.09%
2,Cc1ccc(-c2csc(C=Cc3c(C)noc3C)n2)cc1,43.6%
3,CC(=O)N[C@@H]1C[C@H](Cc2ccccc2)O[C@H](c2ccc(Cl)cc2)C1,61% (active)
4,Oc1c(Cl)cc(Cl)cc1C1=NNC(c2ccccc2F)C1 (centres undefined),38.9%
5,O=C(C1=C2SC=C(c3ccc(Br)cc3)N2CC1)c1ccc2c(c1)OCO2,-40.9%
6,Cc1cc(C(=O)Nc2ccc(C(C)C)cc2)c(C)o1,61.2% (active)
7,COc1cccc(-c2cn3c(C(=O)Nc4ccccn4)csc3n2)c1,75.6% (active)
8,O=C(Cc1cc(-c2cc3ccccc3o2)on1)NCCCN1CCOCC1,20.8%
9,C=CCc1c(C)nc2c(-c3ccccc3)cnn2c1NCCOC,17.5%
10,Cc1cc(C)c(-c2nc(NC(=O)C3=COCCO3)sc2C)cc1C,11.4%
11,Cc1ccc(CNC(=O)CN2CCc3sccc3C2C)cc1 (centres undefined),27%
12,COc1ccc(CCc2nnc(CCC(=O)N3CCC(c4ccc(F)cc4)C3)o2)cc1 (centres undefined),15.2%
13,COc1ccc(CC(N)c2csc(Nc3cccc(OC)n3)n2)cc1 (centres undefined),85.1% (active)
14,CC(=O)O[C@@H]1C[C@@]2(C)[C@H](c3ccoc3)C[C@H]3O[C@]32[C@]2(C)C(=O)C(O)=C3C(C)(C)C(=O)C=C[C@]3(C)C12 (some centres undefined),94.8% (active)
15,CCOC(=O)NN=C(C)c1ccc(Cl)s1,19.5%
16,CC(C)OC(=O)c1cn(-c2ccc(F)cc2)c(=O)c2ccccc12,80.8% (active)
17,O=C(CSc1nnc(Cc2ccccc2)o1)c1ccc2ccccc2c1,67.7% (active)
18,Cc1ccc(-c2ncc(C(=O)NC(C)C)s2)c(C)c1,61.8% (active)
19,Cc1cc(C)cc(Nc2ncc([N+](=O)[O-])cc2[N+](=O)[O-])c1,92.8% (active)
20,Cc1ccc(/C=N\Nc2nc(-c3ccc4c(c3)OCCO4)cs2)cc1,-51.4%
21,O=C(Cc1ccc(Br)cc1)NC1CCCC1,82.1% (active)
22,CCc1ccc(C(=O)Nc2ccc(Br)cc2)s1,73.9% (active)
23,OCC1(Cc2ccccc2)CCN(Cc2cc3ccccc3s2)CC1,30.1%
24,CCCCCn1c(=O)c2c(nc3n2CCN3Cc2ccco2)n(C)c1=O,61% (active)
25,CC1CC(C)CN(C(=O)c2cc3c(s2)CCC3)C1 (centres undefined),8.3%

row,SMILES,inhibition
1,CCC(C)NC(=O)c1cnc(N2CCN(c3ccccc3[N+](=O)[O-])CC2)nc1OC (centres undefined),2.36%
2,O=C(Cc1cccc(Cl)c1)N1CCOC(COCc2ccccc2F)C1 (centres undefined),30.4%
3,O=C(O)c1cc(Br)c2ccccc2c1O,96% (active)
4,CCCOC(=O)c1ccc(NC(=O)c2cc(CCC)[nH]n2)cc1,65% (active)
5,CC(C)(C)C1CCc2sc(C(=O)O)cc2C1 (centres undefined),-46.9%
6,CC(C)OCCCNC(=O)Cc1cc(-c2ccc(F)cc2F)on1,36.4%
7,O=C(Nc1ccc(-n2cccn2)cc1)C1CCN(CC2CCOC2)CC1 (centres undefined),87.4% (active)
8,Cc1ccc(-c2csc3nc[nH]c(=S)c23)cc1C,31.2%
9,Cc1cc(NC(=O)C(C)Oc2ccc3c(=O)c(-c4ccccc4)c(C)oc3c2)no1 (centres undefined),70.1% (active)
10,c1csc(-c2noc(CN3CCCC(c4nc5ccccc5o4)C3)n2)c1 (centres undefined),inactive
11,Clc1ccc(Cn2ncc3c(N4CCCC4)ncnc32)cc1,65.3% (active)
12,O=C(c1ccno1)N1CCC(Cc2ccc(F)cc2)CC1,56.4% (active)
13,Cc1ccc(C#N)cc1NC(=O)c1ccc(C(F)(F)F)cc1,-17.1%
14,CN(C)c1nc(N)nc(Cn2nc(-c3ccc(F)cc3)oc2=O)n1,91.8% (active)
15,C/C=C/C(=O)Nc1cc(C)nn1-c1nc(C)cc(=O)[nH]1,101% (active)
16,COC(=O)c1ccc(-c2noc(CN3CCC(C(O)c4cccs4)CC3)n2)cc1 (centres undefined),16.3%
17,Cc1ccc(C2CC2C(=O)Nc2nc(C)c(SCC#N)s2)s1 (centres undefined),39.7%
18,Cc1ccc(NC(=O)NC2CCC(C)CC2)cc1-n1cnnn1 (centres undefined),-21.7%
19,COc1ccc(Nc2cccc3nonc23)cc1,60.3% (active)
20,Cc1cc(/C=C/c2ccc3cc(N(C)C)ccc3[n+]2C)c(C)n1-c1ccccc1,48.1%
21,O=C(/C=C/c1ccc(-c2cccc([N+](=O)[O-])c2)o1)N1CCCCC1,80.3% (active)
22,Cc1ccn2c(=O)nc(SCc3ccc(Br)cc3)nc2c1,1.95%
23,COc1ccccc1Nc1nnc(SCC(=O)c2ccc(O)c(O)c2)s1,83.9% (active)
24,CCOc1nc(C#N)nc(N2CCOCC2)n1,22.3%
25,CCOC(=O)C(CC)Sc1nnc(NC(=O)c2ccc(Br)cc2)s1 (centres undefined),91.5% (active)

row,SMILES,inhibition
1,CC(C)c1ccc(Nc2nnc(SCCO)s2)cc1,25.5%
2,CC1Cc2ccccc2N1CCNC(=O)c1cc(Cl)ccc1F (centres undefined),8.76%
3,NC(=S)Nc1cccc(Br)c1,32.7%
4,Cc1ccc(S(=O)(=O)c2ccc([N+](=O)[O-])o2)cc1,102% (active)
5,Cc1cc(C)nc(Nc2nc(C(N)Cc3ccc(C(F)(F)F)cc3)cs2)n1 (centres undefined),79.2% (active)
6,CCOC(=O)c1sc2nc(C)nc(NCC(C)C)c2c1C,-22.6%
7,COc1cccc(-c2ccc(NC(=O)C3CCCN(Cc4cccc(O)c4)C3)cc2)c1 (centres undefined),70.1% (active)
8,Fc1ccc(/C=C/c2nnc(-c3ccccc3Cl)o2)cc1,42.9%
9,O=C(Nc1cccc(-c2cccc(F)c2)c1)C1CCN(CC2CCOC2)CC1 (centres undefined),19.5%
10,Cc1ccc(O)c(S(=O)(=O)N2CCCc3cc(F)c(F)cc32)c1,3.27%
11,O=C(O)c1cn(Cc2cccc(F)c2)nc1OCc1cccc(F)c1,29.7%
12,COC(=O)c1cc(C=O)c2ccc3ccccc3n12,27.1%
13,O=C(Nc1nc2c(s1)CCc1ccccc1-2)C1CC1,64% (active)
14,CC(C)c1nc(SCC(=O)N(C)CCOc2ccc(Cl)cc2)n[nH]1,34.8%
15,Brc1ccccc1C=Nc1ccc2c(c1)OCO2,94.3% (active)
16,C(=NC1=NN(c2ccccc2)CC1)c1ccccc1,54% (active)
17,CC(Nc1cccc(OC(F)(F)F)c1)C(=O)Nc1cccnc1Cl (centres undefined),-51.8%
18,C=C(C)NC(=S)Nc1nccs1,7.83%
19,COc1ccc(C(=O)N2CCOC(CCc3ccccc3)C2)cc1F (centres undefined),57.4% (active)
20,O=C1NC(C2=Cc3cc(Cl)ccc3OC2)Nc2ccccc21 (centres undefined),0.99%
21,Cc1ccc2oc(-c3ccc(C)c(N)c3)nc2c1,37.6%
22,O=[N+]([O-])c1ccc(NN=CC2CCCCC2)cc1,97.8% (active)
23,Cc1ccc(C=NNC(=S)NC(C)C)o1,54.2% (active)
24,O=C(Nc1nc(-c2ccco2)c(-c2ccco2)s1)c1cnccn1,-27.4%

# Source: PubChem BioAssay AID1259343 (VanderVen Lab, College of Veterinary Medicine, Cornell …, 2017)
